Screening results deposited in PubChem by National Center for Advancing Translational Sciences (NCATS).
IP6K1 inhibitor = inhibitors of human IP6K1; IP6K1 kinase, ADP-Glo luminescence, 2 h; hits give low values; actives 0.81% (n = 140,000); Q92551; activity change, % (series mostly up to about 58 µM); in the data active = activity change below about -25%
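ADP-Glo luminescence measures ADP made by human IP6K1 during a 2 h RT reaction with ATP/IP6 (mix at 1.3 mM/130 uM); top library doses 57.5 and 19.1 uM final.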
HEK cytotox = HEK 293 cell cytotoxicity; HEK 293 viability, ATP luminescence (CellTiter-Glo), 48-72 h; actives 6.6% (n = 94,000); Potency, µM (titrated, usually from 115 µM), for inactives: at the top dose activity change, negative = cytotoxicity, usual class: inhibitors; also: potency is read from the fitted curve at half-maximal effect; nearly all actives have a fitted effect of over 60% in size
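Read-out: CellTiter-Glo ATP luminescence. Cells: HEK 293, 250 cells/well. Exposure: 48 or 72 hr, 37 degree Celsius.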
FLuc inh = Photinus pyralis luciferase inhibition. purified P. pyralis luciferase, luminescence, biochemical. Potency, µM (series often up to 115 µM), most hits filed as inhibitors. actives 2.5% (n = 76,000); also: potency is read from the fitted curve at half-maximal effect; nearly all actives have a fitted effect of over 65% in size
Target sequence (P08659 whole entry, looked up): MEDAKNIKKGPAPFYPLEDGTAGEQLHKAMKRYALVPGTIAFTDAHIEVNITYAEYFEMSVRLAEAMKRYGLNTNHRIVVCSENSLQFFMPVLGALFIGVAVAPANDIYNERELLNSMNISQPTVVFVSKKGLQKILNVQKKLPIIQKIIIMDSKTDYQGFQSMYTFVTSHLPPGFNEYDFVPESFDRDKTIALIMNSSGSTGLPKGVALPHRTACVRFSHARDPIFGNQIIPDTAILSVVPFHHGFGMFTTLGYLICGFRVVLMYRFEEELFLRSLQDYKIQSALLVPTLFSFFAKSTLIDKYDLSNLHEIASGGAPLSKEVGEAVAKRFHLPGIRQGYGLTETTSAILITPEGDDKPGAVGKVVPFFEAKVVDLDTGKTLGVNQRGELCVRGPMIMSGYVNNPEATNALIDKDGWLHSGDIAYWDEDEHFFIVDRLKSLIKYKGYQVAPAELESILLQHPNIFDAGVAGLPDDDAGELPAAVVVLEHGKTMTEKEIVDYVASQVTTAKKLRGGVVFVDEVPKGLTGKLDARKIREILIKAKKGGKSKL
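Luminescence read by CCD imager after adding enzyme (10nM final) to wells holding compound, titrated in qHTS. Substrates 10uM each D-luciferin and ATP; buffer 50mM Tris acetate pH 7.5, 10mM Mg acetate, Tween-20, BSA.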
SNCA expr inh = inhibitors of alpha-synuclein (SNCA) gene expression | AID 1671194 | HEK-293 SNCA-luciferase knock-in, luminescence, 24 h | actives 0.17% (n = 140,000) | Potency, µM (series often up to 57.2 µM), without a hit: top-dose activity change, negative = inhibition, hits mostly inhibitors;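 also: potency is read from the fitted curve at half-maximal effect; plate controls were DMSO cells for no effect and cell-free wells for full effect; nearly all actives have a fitted effect of over 45% in size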
3T3 cytotox = kills NIH 3T3 cells; NIH 3T3 viability, CellTiter-Glo ATP luminescence, 48-72 h; Potency, µM (top dose mostly 96.7 µM), inactives show top-dose activity change, negative = cytotoxicity, most hits filed as inhibitors; actives 4.3% (n = 94,000); AID 1345082; also: potency is read from the fitted curve at half-maximal effect; nearly all actives have a fitted effect of over 55% in size
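Cells were seeded at 400 per well, treated with pin-transferred compound, and kept 48 or 72 hr at 37 °C before CellTiter-Glo addition and luminescence imaging of cellular ATP.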
HEK293 viab = reduces viability of HEK-293 SNCA reporter cells. actives 0.12% (n = 150,000). Potency, µM (series often up to 57.1 µM), for inactives: at the top dose activity change, negative = cytotoxicity, most hits filed as cytotoxic. HEK-293-SNCA-luc viability, GF-AFC fluorescence, 24 h;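 also: potency is read from the fitted curve at half-maximal effect; 0% = DMSO-treated cells and -100% = medium-only wells without cells; nearly all actives have a fitted effect of over 30% in size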
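HEK-293-SNCA-luc cells (1500/well) plated 24 h, then exposed 24 h to a dilution series; GF-AFC added 30 min at 37C, fluorescence 405/540 nm; normalised to medium-only and DMSO wells, Hill fit.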
* hit, by the source's call; i = inactive; ? = inconclusive; · = not tested or not shown; [ ] = remark or other dose. Hits are enriched below; roughly 7.3% of the tested compounds scored in any of these assays. Unless noted, calls follow the shape of the dose curve; as a rule, active = well fitted curve in the direction sought with a large enough effect; inconclusive = small, poorly fitted or top-dose-only effect, or another doubt; inactive = no such curve, though single readings can be large; an effect the other way counts as inactive or inconclusive. Unless noted, % is scaled to controls: 0 for no effect and ±100 for the full control effect.

SMILES	IP6K1 inhibitor	HEK cytotox	FLuc inh	SNCA expr inh	3T3 cytotox	HEK293 viab
CC(C)CCN1CCC2(C1)C(=NC1CCCC1)NC(=O)N2c1cccnc1 (centres undefined)	-7.1	-9.7%	·	6.9%	31.6µM*	-3.2%
Cc1ccc(-n2ncc3c(NC4CCCCCC4)ncnc32)cc1	8.0	·	·	108.3%	·	0.4%
Cc1noc2c(Nc3ccc(N4CCOCC4)cc3)cc(-c3cccs3)nc12	-16.1	?	i	?	?	?
COc1ccc(OC)c(CN2CCc3ncc(C(=O)Nc4ccccc4)n3CC2)c1	-12.0	112µM*	i	-7.6%[87.6 µM]	?	-9.9%[87.6 µM]
O=C(NCc1ccccc1)c1ccc2c(c1)n(Cc1ccc(F)cc1)c(=O)c1ccnn12	-13.7	28.2µM*	i	-27.4%	31.6µM*	?
O=C(NCc1ccc2c(c1)OCO2)c1ccc2nnc(-c3ccc(C(F)(F)F)cc3)n2c1	4.7	?	·	17.9%	-30.3%	2.8%
COc1ccc(S(=O)(=O)Nc2ccc(C)n(CC(=O)N(C)Cc3ccco3)c2=O)cc1	-6.0	31.6µM*	i	?	2.8%	-22.7%
Cc1noc2c(N3CCNC(=O)C3)cc(-c3cccc(C(F)(F)F)c3)nc12	-3.1	?	i	?	?	12.6%[87.6 µM]
CC(=O)N1CCC(NC[C@@H]2C=C(C)[C@H](Cc3nc4ccc(C)cc4[nH]3)C[C@H]2C(C)C)CC1	-0.8	?	i	18.2%	?	-24.9%
CCCS(=O)(=O)N1CCC2(CC1)C(=O)N(c1cccc(F)c1)C2c1ccccc1 (centres undefined)	-13.1	25.1µM*	·	-17.3%	-26.5%	-19.7%
Cc1ccc([S+](=O)([O-])NC2CCN(Cc3cccc(-c4cccc(C)c4)c3)CC2)cc1	2.9	25.1µM*	·	0.9%	15.8µM*	-2.2%
Cc1cccc(-c2cccc(CN3CCC(N[S+](=O)([O-])c4cccs4)CC3)c2)c1	-1.4	28.2µM*	·	-4.1%	?	0.7%
O=C(NCCc1ccccc1)c1cn2cc(-c3cccc(C(F)(F)F)c3)sc2n1	6.2	?	·	-0.6%	-11.8%	-4.6%
O=C(CC(c1ccccc1)c1ccccc1F)N1CCN(c2ccncc2)CC1 (centres undefined)	2.4	?	?	3.4%	?	-0.3%
Cc1ccc(Nc2ccnc(N3CCCC(C(=O)NCC4CC4)C3)n2)cc1 (centres undefined)	-10.1	35.5µM*	·	-1.1%	35.5µM*	6.1%[12.5 µM]
CCn1cc(CN2CCC3(CC2)CC(C(=O)N2CCOCC2)N(C)C3)c(C)n1 (centres undefined)	7.8	0.4%	·	-17.8%	-22.5%	19.1%
Cc1ccc(S(=O)(=O)N[C@H]2CO[C@H]3[C@@H]2OC[C@@H]3Nc2nccc(C(C)(C)C)n2)cc1	-4.6	25.1µM*	?	?	?	?
O=C(c1ccc(F)cc1)N1CCC2(CCc3nn(Cc4ccccc4)c(=O)n3CC2)CC1	-12.7	?	·	-28.3%	?	8.2%
CCc1nc2c(c(-c3ccc(Cl)cc3)n1)CN(Cc1ccc(C(F)(F)F)cc1)CC2	-3.8	89.1µM*	i	?	?	-22.1%
CC1CCC2(CC1)NC(=O)N(CC(=O)Nc1ccc3c(c1)OCO3)C2=O (centres undefined)	-4.2	-5.8%	?	36.0%	-27.5%	-17.4%
CN(C)c1cccc(C(=O)N2CCC(n3cc(-c4nc(-c5ccccc5)no4)nn3)C2)c1 (centres undefined)	-11.1	28.2µM*	31.6µM*	?	?	?
C[S+](=O)([O-])CCn1ncc2cc(OCc3cccc(-c4ccoc4)c3)ccc21	-10.1	70.8µM*	?	100.3%[87.6 µM]	?	-3.0%[87.6 µM]
O=c1cc(N2CCOCC2)oc2c(NCc3cnccn3)nccc12	-21.8	-3.4%[172 µM]	i	2.4%[87.6 µM]	100µM*	-2.2%[87.6 µM]
COc1cc(O)c2c(c1)C1OC1C[C@H](O)[C@H](O)C(=O)C=CC[C@H](C)OC2=O (some centres undefined)	·	·	·	-20.0%	·	?
COc1cccc(-c2ccc(CN3CCCC(NC(=O)C(C)C)C3)cc2)c1 (centres undefined)	-4.6	39.8µM*	·	26.1%	?	-0.6%
SMILES	IP6K1 inhibitor	HEK cytotox	FLuc inh	SNCA expr inh	3T3 cytotox	HEK293 viab
O=C(NCc1ccc(Cl)cc1)c1cn2cc(-c3ccc(F)cc3)sc2n1	17.5	28.2µM*	·	21.2%	?	-4.0%
O=C(NC1CCN(c2nccc(Nc3ccccc3Cl)n2)CC1)c1ccc(Cl)cc1	-7.1	?	·	-7.7%	?	5.5%
O=C(c1cccc(Cl)c1)N1CCN(Cc2ccccc2-c2ccccc2F)CC1	-0.1	?	·	?	44.7µM*	8.4%[12.5 µM]
Cc1noc(-c2cccc(F)c2)c1C(=O)NCc1cccc(Cl)c1	-14.9	?	i	25.7%	-23.8%	13.2%
CC(C)N[C@H]1C[C@@H](Cc2cc(CC3CCCCC3)on2)C1(C)C	-14.7	31.6µM*	i	-16.9%[87.6 µM]	44.7µM*	-18.8%[87.6 µM]
COc1ccc(-c2cc(-c3ccc4c(c3)CNC4=O)cn3cncc23)cc1	-16.6	?	?	13.7%[87.6 µM]	?	-6.2%[87.6 µM]
Cc1nn(-c2ccc(C(C)(C)C)cc2)c(C)c1[C@@H]1C=C[C@@H](NC(=O)Nc2ccccc2)C1	-2.5	?	i	2.2%[87.6 µM]	?	?
c1ccc(-c2noc(CC3CCOC4(CCN(Cc5cccnc5)CC4)C3)n2)cc1 (centres undefined)	-7.0	25.1µM*	i	-7.4%	?	-20.3%
CC(=O)NC[C@H]1O[C@@H](CC(=O)NC(C)C)[C@H](O)[C@@H]1O	11.8	-1.6%[230 µM]	i	-12.4%[87.6 µM]	-6.4%[230 µM]	3.5%[87.6 µM]
CCSc1nc(CC(=O)NCc2ccc(S(N)(=O)=O)cc2)cs1	-8.6	-23.9%	i	1.8%	-17.3%	-6.4%
Cc1ccc(CCN2CCCCC23Cc2ccccc2CN([S+](C)(=O)[O-])C3)cc1 (centres undefined)	3.1	79.4µM*	·	-29.8%	?	-5.4%
CCc1nc2c(c(-c3ccc(Cl)cc3)n1)CN(Cc1ccc(C)cc1)CC2	1.7	?	i	-8.1%	25.1µM*	6.7%
Cc1ccccc1Oc1c(CCC(=O)NCC2CC2)c(C)nn1-c1ccc(F)cc1	15.4	?	i	?	25.1µM*	8.9%
Cc1noc(C)c1-c1cc2cc(CO)oc2c(NC2CCN(C)CC2)n1	8.6	?	i	63.6%[87.6 µM]	44.7µM*	7.5%[87.6 µM]
